The target in experiment [1] is T1, Serine/threonine-protein kinase TBK1 (Homo sapiens) (UniProt Q9UHD2).
T1 sequence (whole entry): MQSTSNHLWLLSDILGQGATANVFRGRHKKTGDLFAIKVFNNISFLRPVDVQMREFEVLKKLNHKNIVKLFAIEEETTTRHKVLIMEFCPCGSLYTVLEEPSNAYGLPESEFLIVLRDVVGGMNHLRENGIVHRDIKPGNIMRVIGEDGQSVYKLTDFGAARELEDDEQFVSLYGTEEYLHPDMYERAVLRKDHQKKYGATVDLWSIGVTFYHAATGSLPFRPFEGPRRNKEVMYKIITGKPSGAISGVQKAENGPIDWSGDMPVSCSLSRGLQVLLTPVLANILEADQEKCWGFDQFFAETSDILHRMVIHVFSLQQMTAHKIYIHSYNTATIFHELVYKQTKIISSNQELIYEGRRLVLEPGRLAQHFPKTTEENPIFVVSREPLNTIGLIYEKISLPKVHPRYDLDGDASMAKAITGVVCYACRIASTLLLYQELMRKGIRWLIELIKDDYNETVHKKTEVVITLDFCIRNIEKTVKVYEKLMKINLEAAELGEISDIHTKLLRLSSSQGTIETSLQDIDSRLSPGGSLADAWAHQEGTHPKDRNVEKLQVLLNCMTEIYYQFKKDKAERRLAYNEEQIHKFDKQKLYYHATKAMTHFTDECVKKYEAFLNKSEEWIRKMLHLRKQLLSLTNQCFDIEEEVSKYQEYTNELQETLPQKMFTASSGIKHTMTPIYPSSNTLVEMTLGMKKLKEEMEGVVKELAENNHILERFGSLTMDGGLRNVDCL
The settings on record: at 10 µM.

In experiment [2] the target is T2, TGF-beta receptor type-1 (Homo sapiens) (UniProt P36897).
T2 sequence (whole entry): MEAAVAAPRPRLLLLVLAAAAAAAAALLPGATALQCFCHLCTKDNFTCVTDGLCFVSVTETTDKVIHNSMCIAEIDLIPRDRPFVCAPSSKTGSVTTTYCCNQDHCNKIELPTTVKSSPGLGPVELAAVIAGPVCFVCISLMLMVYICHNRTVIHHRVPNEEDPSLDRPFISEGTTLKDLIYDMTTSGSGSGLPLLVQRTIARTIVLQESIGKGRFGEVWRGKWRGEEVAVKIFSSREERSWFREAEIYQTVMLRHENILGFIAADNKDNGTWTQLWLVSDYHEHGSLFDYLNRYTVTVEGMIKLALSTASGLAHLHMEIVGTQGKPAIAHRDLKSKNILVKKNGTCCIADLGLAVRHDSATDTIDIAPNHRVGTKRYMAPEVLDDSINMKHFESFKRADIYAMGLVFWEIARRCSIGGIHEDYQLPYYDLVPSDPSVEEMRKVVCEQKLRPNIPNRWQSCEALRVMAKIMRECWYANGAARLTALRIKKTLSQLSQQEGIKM
The settings on record: at 1 µM.

The target in experiment [3] is T2, TGF-beta receptor type-1 (Homo sapiens). To be noted: at 10 µM.
The target of experiment [4] is Insulin-like growth factor 1 receptor (Homo sapiens) (UniProt P08069). The settings on record: at 1 µM.
For experiment [5] the target is unchanged. To be noted: at 10 µM.
Experiment [6] concerns the target T3, Inhibitor of nuclear factor kappa-B kinase subunit alpha (Homo sapiens) (UniProt O15111).
T3 sequence (whole entry): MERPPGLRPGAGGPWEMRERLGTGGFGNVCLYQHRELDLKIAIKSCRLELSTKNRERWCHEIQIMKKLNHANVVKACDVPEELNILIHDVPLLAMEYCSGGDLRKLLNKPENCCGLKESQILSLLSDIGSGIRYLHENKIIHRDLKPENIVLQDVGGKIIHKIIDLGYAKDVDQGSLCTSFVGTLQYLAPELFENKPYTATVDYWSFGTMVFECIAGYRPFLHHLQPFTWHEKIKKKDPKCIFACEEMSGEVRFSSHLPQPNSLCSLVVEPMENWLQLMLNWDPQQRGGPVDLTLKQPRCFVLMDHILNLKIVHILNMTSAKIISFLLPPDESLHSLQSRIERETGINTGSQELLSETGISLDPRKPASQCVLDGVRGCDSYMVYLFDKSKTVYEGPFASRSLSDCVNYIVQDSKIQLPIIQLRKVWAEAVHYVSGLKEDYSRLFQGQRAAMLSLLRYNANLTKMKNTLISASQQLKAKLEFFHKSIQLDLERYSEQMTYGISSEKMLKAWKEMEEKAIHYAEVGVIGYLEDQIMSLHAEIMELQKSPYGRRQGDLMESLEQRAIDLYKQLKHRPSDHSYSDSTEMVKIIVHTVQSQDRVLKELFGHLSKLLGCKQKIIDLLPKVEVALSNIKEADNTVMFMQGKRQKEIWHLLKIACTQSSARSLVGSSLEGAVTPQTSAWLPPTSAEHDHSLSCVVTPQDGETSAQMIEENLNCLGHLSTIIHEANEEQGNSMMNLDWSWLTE
The settings on record: at 1 µM.

The target of experiment [7] is T3, Inhibitor of nuclear factor kappa-B kinase subunit alpha (Homo sapiens). The settings on record: at 10 µM.
Experiment [8] deals with T4, Inhibitor of nuclear factor kappa-B kinase subunit beta (Homo sapiens) (UniProt O14920).
T4 sequence (whole entry): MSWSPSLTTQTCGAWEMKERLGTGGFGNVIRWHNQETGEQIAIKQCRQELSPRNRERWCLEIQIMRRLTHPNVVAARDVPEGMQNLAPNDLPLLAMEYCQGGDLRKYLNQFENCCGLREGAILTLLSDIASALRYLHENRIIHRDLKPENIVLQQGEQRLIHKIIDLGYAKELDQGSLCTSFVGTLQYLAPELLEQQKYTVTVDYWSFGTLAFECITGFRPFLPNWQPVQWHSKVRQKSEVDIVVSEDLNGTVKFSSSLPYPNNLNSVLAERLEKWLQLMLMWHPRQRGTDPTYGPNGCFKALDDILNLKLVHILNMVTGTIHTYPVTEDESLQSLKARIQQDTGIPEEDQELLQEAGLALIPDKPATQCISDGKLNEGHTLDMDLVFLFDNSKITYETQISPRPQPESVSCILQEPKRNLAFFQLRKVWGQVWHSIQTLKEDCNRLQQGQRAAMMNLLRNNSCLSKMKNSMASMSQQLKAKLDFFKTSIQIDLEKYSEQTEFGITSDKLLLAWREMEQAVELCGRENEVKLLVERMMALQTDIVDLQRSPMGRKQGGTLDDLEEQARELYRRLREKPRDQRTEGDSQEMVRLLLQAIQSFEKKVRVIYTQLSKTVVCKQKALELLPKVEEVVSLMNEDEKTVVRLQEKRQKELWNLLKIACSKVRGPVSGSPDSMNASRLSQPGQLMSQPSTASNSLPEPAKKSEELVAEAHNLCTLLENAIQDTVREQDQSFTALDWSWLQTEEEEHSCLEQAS
The settings on record: at 1 µM.

Experiment [9] addresses T4, Inhibitor of nuclear factor kappa-B kinase subunit beta (Homo sapiens). The settings on record: at 10 µM.
Experiment [10] deals with Insulin receptor (Homo sapiens) (UniProt P06213). To be noted: at 1 µM.
Insulin receptor (Homo sapiens), sequence (P06213 28-758 limits assumed): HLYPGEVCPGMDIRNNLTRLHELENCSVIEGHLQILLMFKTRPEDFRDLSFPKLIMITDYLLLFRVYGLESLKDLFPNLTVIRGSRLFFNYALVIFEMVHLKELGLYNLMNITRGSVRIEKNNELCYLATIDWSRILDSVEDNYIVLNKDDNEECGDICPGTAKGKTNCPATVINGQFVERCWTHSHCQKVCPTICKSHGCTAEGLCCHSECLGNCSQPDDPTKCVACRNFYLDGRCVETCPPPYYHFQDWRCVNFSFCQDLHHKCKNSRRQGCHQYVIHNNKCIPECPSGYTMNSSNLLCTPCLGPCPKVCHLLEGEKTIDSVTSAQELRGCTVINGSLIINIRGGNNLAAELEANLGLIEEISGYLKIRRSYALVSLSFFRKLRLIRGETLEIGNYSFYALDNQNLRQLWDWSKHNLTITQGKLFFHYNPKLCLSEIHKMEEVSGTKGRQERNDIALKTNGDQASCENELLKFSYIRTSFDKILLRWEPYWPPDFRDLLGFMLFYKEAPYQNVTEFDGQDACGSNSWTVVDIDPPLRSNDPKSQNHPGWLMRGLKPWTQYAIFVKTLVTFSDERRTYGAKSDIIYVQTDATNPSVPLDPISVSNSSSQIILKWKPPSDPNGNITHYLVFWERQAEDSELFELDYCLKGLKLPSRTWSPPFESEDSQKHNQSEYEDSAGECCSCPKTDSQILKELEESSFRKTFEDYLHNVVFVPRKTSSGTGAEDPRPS
Insulin receptor (Homo sapiens), sequence (P06213 763-1382 limits assumed): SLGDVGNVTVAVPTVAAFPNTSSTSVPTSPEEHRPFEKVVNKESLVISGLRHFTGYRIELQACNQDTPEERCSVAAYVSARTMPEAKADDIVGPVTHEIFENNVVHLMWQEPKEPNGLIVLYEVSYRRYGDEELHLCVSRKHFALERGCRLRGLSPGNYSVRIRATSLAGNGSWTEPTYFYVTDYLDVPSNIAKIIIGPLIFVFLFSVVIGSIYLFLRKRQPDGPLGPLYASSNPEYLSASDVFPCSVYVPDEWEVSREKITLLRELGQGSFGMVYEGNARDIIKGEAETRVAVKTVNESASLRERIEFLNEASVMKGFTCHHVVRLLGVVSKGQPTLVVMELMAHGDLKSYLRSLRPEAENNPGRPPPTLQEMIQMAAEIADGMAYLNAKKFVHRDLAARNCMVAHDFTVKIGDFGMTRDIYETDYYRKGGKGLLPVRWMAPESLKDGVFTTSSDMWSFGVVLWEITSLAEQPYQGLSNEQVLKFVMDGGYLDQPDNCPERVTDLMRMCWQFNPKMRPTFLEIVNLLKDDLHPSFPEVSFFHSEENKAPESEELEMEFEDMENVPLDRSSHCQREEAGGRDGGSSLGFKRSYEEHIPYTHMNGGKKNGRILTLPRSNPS

Insulin-like growth factor 1 receptor (Homo sapiens), sequence (P08069 31-736 limits assumed): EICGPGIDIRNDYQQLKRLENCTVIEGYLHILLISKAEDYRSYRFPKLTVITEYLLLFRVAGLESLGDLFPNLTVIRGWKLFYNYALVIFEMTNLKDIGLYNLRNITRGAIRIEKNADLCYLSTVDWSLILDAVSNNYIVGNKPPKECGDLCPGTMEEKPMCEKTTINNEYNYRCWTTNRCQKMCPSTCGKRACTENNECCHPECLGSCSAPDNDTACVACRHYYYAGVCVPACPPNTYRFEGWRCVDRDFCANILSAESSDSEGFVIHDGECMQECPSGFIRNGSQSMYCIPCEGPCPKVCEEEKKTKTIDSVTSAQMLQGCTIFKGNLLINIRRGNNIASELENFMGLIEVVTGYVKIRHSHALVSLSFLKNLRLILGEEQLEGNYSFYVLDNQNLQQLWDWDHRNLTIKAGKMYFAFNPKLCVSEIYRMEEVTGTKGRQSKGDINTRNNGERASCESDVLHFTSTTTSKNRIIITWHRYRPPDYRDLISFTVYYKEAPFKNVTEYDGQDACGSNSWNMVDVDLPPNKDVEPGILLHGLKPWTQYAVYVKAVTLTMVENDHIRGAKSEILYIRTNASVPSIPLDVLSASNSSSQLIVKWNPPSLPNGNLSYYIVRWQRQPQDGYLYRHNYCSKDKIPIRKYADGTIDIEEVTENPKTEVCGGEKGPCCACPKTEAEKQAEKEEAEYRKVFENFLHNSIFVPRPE
Insulin-like growth factor 1 receptor (Homo sapiens), sequence (P08069 741-1367 limits assumed): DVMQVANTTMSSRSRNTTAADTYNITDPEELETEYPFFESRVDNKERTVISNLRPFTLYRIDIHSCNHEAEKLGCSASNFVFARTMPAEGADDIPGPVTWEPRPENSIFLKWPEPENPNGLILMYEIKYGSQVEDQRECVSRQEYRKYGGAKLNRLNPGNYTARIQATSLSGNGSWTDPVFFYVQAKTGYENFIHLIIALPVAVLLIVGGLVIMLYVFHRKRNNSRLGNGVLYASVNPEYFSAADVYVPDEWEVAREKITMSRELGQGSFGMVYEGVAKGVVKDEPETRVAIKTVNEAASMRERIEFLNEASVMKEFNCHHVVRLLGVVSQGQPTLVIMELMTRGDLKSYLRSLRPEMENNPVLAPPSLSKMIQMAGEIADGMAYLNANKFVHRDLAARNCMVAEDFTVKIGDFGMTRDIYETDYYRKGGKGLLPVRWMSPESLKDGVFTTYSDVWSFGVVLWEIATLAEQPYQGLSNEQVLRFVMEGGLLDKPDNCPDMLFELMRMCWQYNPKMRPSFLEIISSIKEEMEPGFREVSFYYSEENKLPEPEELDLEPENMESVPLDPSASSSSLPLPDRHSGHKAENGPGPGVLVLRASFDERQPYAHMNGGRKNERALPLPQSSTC

As to `C[C@@H](N)[C@H]1CC[C@H](C(=O)Nc2ccncc2)CC1`, the residual activity in [1] stood at 99%; in [2] it was 113%; in [3] it was 105%; in experiment [4] it was 115%; in experiment [5] it was 105%; in [6], 136%. Besides, the residual activity in [7] turned out to be 64%; in experiment [8] it was 87%; in [9] it was 77%; in experiment [10] it was 100%.

The record behind these values is ChEMBL document CHEMBL2218924, “A broad activity screen in support of a chemogenomic map for kinase signalling research and drug discovery” (Biochem J, 2013).
